The record followed here is ChEMBL document CHEMBL1961873, “Compounds: GSK PKIS; Assays: Nanosyn kinase panel” (2012).

By inhibition is commonly meant the drop in the measured response relative to a control, in per cent.

For experiment [1], the system named is Tyrosine-protein kinase ABL1 (Homo sapiens), P00519 [T315I]. The note with it: at 1 µM.
The subject of experiment [2] is Tyrosine-protein kinase ABL1 (Homo sapiens), P00519 [Y253F]. The note with it: at 0.1 µM.
The test system is the same in experiment [3]. The note with it: at 1 µM.
Experiment [4] concerns the target Tyrosine-protein kinase ABL1 (Homo sapiens) (UniProt P00519). The note with it: at 0.1 µM.
Experiment [5] has the same target. The note with it: at 1 µM.
Experiment [6] addresses ALK tyrosine kinase receptor (Homo sapiens) (UniProt Q9UM73). The note with it: at 0.1 µM.
Experiment [7] shares this target. The note with it: at 1 µM.
Experiment [8] deals with Tyrosine-protein kinase ABL2 (Homo sapiens) (UniProt P42684). The note with it: at 0.1 µM.
Chain of Tyrosine-protein kinase ABL2 (Homo sapiens) (P42684 whole entry): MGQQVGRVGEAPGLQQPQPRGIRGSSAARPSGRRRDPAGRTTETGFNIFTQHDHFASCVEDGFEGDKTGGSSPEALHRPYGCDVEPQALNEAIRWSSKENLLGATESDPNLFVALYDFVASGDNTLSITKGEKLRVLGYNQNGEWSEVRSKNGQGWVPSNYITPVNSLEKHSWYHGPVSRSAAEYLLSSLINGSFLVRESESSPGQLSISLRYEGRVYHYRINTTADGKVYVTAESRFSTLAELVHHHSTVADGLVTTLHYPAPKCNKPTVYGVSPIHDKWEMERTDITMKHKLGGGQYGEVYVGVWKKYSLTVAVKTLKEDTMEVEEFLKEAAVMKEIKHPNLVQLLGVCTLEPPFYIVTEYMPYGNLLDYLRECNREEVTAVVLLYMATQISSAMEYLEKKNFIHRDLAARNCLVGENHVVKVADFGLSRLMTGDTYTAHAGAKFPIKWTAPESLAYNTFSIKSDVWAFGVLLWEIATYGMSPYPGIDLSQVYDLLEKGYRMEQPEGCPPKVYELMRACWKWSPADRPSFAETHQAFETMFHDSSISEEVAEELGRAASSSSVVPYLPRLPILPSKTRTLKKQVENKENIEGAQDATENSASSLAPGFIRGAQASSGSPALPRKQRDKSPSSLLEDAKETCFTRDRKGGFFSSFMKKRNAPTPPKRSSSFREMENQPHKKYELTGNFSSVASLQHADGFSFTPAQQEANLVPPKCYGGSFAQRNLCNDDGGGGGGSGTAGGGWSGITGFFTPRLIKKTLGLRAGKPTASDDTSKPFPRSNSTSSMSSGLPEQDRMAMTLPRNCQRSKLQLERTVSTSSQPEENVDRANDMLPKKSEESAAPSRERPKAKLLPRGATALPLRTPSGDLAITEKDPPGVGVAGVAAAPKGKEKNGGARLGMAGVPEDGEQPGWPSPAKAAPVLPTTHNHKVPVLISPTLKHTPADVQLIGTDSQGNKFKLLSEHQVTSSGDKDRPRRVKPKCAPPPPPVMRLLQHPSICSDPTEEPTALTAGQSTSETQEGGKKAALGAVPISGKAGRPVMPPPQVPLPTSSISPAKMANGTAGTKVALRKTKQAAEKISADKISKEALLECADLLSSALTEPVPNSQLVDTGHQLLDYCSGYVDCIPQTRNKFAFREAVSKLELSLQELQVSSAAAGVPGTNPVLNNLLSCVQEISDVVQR
Experiment [9] shares this target. The note with it: at 1 µM.
For experiment [10], the target named is Tyrosine-protein kinase receptor UFO (Homo sapiens) (UniProt P30530). The note with it: at 0.1 µM.
Chain of Tyrosine-protein kinase receptor UFO (Homo sapiens) (P30530 whole entry): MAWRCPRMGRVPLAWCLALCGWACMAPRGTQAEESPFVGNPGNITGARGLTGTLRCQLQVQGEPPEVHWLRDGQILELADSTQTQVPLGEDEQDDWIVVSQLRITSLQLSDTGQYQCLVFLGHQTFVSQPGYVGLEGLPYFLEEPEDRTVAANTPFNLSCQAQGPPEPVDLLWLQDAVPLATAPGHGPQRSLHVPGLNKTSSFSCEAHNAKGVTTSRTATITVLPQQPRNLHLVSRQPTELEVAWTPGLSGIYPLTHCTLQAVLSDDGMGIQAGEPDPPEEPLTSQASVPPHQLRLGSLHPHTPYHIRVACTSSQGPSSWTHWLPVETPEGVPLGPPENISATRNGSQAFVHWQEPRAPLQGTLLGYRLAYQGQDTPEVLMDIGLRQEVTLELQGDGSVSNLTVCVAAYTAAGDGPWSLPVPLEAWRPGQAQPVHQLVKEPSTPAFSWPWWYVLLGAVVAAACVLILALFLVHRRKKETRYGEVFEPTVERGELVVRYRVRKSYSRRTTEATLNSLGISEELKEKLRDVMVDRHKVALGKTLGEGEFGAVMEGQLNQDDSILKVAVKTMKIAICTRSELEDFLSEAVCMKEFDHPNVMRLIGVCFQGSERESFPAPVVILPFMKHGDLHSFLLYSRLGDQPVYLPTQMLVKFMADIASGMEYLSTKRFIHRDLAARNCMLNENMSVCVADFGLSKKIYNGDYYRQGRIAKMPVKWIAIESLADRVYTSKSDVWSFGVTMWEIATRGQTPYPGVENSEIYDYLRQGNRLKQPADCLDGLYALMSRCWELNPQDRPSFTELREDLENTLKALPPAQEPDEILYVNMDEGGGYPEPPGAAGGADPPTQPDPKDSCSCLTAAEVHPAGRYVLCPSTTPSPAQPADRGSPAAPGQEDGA
Experiment [11] shares this target. The note with it: at 1 µM.
Experiment [12] addresses Tyrosine-protein kinase Blk (Homo sapiens) (UniProt P51451). The note with it: at 0.1 µM.
The target is the same in experiment [13]. The note with it: at 1 µM.
The target in experiment [14] is T1, Cytoplasmic tyrosine-protein kinase BMX (Homo sapiens) (UniProt P51813).
T1 sequence (whole entry): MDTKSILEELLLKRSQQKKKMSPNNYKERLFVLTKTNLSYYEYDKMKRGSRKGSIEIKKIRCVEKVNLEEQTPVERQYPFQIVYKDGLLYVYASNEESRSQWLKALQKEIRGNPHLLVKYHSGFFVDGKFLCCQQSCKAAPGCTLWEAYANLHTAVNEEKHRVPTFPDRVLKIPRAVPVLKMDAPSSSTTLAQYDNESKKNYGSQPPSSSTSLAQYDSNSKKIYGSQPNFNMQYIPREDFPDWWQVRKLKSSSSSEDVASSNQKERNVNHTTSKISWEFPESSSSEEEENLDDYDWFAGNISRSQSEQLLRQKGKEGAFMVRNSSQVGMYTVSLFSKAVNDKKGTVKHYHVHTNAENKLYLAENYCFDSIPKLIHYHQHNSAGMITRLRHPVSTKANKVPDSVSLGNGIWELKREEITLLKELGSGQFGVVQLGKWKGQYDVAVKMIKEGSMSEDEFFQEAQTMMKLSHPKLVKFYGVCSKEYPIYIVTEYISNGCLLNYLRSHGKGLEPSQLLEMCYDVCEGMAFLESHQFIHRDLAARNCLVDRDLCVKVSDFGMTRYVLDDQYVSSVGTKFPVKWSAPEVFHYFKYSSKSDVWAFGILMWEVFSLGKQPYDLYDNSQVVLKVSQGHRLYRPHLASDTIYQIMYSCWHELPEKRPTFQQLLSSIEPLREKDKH
The note with it: at 0.1 µM.

For experiment [15], the target named is T1, Cytoplasmic tyrosine-protein kinase BMX (Homo sapiens). The note with it: at 1 µM.
The target in experiment [16] is Protein-tyrosine kinase 6 (Homo sapiens) (UniProt Q13882). The note with it: at 0.1 µM.
Chain of Protein-tyrosine kinase 6 (Homo sapiens) (Q13882 whole entry, looked up): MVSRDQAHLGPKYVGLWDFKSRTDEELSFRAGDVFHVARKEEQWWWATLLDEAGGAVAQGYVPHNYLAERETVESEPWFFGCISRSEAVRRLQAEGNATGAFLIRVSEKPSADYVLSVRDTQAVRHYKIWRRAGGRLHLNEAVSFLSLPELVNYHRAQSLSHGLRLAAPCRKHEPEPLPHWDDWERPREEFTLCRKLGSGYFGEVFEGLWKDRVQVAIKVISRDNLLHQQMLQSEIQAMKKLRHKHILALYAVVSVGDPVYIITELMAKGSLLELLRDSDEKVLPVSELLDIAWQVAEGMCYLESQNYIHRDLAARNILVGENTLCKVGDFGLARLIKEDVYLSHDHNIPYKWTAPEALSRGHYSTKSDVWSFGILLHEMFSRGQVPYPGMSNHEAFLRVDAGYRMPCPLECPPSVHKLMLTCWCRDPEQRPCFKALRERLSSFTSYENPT
Experiment [17] shares this target. The note with it: at 1 µM.
The target in experiment [18] is Tyrosine-protein kinase BTK (Homo sapiens) (UniProt Q06187). The note with it: at 0.1 µM.
Experiment [19] shares this target. The note with it: at 1 µM.
Experiment [20] deals with Tyrosine-protein kinase CSK (Homo sapiens) (UniProt P41240). The note with it: at 0.1 µM.
Chain of Tyrosine-protein kinase CSK (Homo sapiens) (P41240 2-450 limits assumed): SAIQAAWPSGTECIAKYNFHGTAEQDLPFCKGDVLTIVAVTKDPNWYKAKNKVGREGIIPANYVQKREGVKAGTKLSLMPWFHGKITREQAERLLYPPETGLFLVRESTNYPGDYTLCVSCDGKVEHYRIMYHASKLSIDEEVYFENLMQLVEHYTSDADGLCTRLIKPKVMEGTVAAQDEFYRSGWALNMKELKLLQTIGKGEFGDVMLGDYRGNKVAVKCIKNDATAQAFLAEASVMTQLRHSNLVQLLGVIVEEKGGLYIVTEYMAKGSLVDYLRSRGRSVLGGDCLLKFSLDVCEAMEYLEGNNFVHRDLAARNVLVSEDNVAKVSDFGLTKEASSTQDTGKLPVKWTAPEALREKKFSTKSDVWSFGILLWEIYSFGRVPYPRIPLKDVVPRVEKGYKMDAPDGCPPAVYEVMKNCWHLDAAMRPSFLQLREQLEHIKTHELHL

Chain of ALK tyrosine kinase receptor (Homo sapiens) (Q9UM73 19-1620 limits assumed): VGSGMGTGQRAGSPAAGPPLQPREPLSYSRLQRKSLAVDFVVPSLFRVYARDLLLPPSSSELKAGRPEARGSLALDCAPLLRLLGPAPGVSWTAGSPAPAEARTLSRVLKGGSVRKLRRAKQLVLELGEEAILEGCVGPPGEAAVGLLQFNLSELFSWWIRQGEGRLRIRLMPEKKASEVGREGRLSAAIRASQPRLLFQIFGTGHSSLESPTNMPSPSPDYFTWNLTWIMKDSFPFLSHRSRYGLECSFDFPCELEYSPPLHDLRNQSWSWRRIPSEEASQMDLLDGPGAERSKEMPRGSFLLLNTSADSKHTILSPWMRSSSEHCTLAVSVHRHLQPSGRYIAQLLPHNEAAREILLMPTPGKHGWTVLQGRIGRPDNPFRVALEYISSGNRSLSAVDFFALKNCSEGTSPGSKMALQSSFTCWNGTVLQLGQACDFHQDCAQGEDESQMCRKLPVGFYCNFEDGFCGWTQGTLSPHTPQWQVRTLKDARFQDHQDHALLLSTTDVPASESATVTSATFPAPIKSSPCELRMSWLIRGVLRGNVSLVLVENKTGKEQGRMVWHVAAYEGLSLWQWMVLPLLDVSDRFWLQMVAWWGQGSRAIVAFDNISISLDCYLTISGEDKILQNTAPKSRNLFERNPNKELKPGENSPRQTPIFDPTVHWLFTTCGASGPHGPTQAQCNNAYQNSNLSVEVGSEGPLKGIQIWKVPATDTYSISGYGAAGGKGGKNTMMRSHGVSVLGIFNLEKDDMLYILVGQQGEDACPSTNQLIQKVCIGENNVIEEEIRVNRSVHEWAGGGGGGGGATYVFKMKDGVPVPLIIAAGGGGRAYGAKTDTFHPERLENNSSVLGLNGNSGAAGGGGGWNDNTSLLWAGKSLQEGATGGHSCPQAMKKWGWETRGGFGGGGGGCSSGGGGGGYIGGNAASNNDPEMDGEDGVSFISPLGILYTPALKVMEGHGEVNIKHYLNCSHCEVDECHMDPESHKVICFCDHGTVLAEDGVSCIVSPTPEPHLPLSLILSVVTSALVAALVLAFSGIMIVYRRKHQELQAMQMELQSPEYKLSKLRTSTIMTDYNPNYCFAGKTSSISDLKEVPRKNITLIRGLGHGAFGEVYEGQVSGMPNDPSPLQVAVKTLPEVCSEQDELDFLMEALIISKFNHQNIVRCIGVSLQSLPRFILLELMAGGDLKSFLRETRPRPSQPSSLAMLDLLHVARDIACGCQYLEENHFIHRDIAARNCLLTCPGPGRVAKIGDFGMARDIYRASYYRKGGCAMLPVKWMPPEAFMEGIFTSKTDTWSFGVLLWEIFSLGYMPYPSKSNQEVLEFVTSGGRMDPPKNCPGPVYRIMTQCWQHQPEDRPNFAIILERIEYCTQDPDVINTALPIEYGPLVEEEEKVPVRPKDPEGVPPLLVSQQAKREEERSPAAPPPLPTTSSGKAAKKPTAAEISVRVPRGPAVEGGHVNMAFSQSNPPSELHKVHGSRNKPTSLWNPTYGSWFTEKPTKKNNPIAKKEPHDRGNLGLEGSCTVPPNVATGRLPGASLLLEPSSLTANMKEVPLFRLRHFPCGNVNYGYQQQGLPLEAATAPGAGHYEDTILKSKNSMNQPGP
Chain of Tyrosine-protein kinase Blk (Homo sapiens) (P51451 2-505 limits assumed): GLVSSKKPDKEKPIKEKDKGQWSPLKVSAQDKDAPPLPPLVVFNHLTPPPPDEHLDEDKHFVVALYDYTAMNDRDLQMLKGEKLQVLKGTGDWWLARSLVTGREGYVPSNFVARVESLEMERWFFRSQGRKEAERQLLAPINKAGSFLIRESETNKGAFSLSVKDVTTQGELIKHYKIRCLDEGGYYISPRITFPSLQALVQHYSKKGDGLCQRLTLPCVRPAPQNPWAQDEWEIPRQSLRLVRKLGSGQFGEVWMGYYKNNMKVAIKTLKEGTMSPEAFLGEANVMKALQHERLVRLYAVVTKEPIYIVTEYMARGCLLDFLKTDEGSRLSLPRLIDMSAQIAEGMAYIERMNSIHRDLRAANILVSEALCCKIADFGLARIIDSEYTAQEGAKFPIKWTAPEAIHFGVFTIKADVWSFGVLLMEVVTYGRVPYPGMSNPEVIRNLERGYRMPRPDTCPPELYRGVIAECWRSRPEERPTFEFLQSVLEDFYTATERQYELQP

Take `COc1cccc(-n2ncc3c(N/N=C/c4ccc(C)cc4)ncnc32)c1`: the inhibition in experiment [1] is 23.2%; in [2] it was 31.8%; in [3], 76.1%; in experiment [4] it was 13%; in [5], 62.1%; in experiment [6], 12.4%. Also, the inhibition in [7] is 22.3%; in experiment [8], 64.2%; in [9], 40.5%; in [10], -3.91%; in [11], -6.6%; in experiment [12], 3.17%. Moreover, the inhibition is 7.15% in experiment [13]; 5.21% in experiment [14]; 10.6% in experiment [15]; 3.4% in experiment [16]; 5.43% in experiment [17]; -0.28% in experiment [18]. Moreover, the inhibition in [19] was determined as 0.44%; in [20], 2.91%.
On to `COc1cc2ncnc(Nc3ccc4c(cnn4Cc4ccccc4)c3)c2cc1OC`, for which the inhibition came to 7.47% in [1]; 2.86% in [2]; 4.15% in experiment [3]; 3.47% in experiment [4]; 3.36% in experiment [5]; 1.67% in [6]. Also, the inhibition in experiment [7] is 3.06%; in [8], 0.85%; in [9], 4.75%; in experiment [10], -3.79%; in [11], -3.18%; in experiment [12], 13.9%. In addition, the inhibition in experiment [13] was found to be 60.8%; in experiment [14], 3.73%; in experiment [15], 23.4%; in [16], 13.1%; in experiment [17], 53.2%; in experiment [18], 4.09%. Besides, the inhibition was found to be 29.1% in experiment [19] and 11.1% in [20].
Turning to `C[C@@H](Oc1cc(-n2cnc3ccc(OCC4CCN(C)CC4)cc32)sc1C(N)=O)c1ccccc1C(F)(F)F`, the inhibition was 13.7% in experiment [1]; -1.07% in [2]; 1.43% in experiment [3]; 0.74% in experiment [4]; 2.7% in experiment [5]; 1.57% in experiment [6]. The inhibition in [7] stood at 20.8%; in experiment [8] it was 0.15%; in [9] it was 3.87%; in experiment [10], 3.82%; in [11], 12.8%; in [12], 1.16%. For the same molecule, the inhibition is 14.4% in [13]; -1.33% in [14]; -2.09% in [15]; -0.71% in experiment [16]; -4.24% in [17]; 0.52% in experiment [18]. Moreover, the results for the inhibition in experiment [19] and in [20] were -1.06% and -4.98%, respectively.
Regarding `Cc1ccc2c(c1)/C(=N/Nc1ccc(S(N)(=O)=O)cc1)C(=O)N2`, the inhibition was 7.37% in experiment [1]; -0.42% in experiment [2]; 7.64% in experiment [3]; 0.83% in experiment [4]; 8.09% in experiment [5]; 0.89% in experiment [6]. Further, the inhibition in experiment [7] is 2.77%; in [8], 3.63%; in experiment [9] it was 12.1%; in [10], -1.65%; in experiment [11], 2.86%; in [12] it was 0.29%. Further, the inhibition in experiment [13] is 11.2%; in experiment [14], 1.94%; in experiment [15], -0.8%; in experiment [16], -3.49%; in [17], -3.16%; in experiment [18], 0.42%. Moreover, the inhibition is 3.78% in experiment [19] and -2.97% in experiment [20].
Turning to `Cc1ccc(Nc2ccnc(Nc3cccc(C(N)=O)c3)n2)cc1O`, the inhibition in experiment [1] was 39.8%; in [2] it was 80.4%; in experiment [3] it was 94.1%; in [4], 56.4%; in experiment [5], 79.5%; in experiment [6] it was -0.94%. In addition, the inhibition in experiment [7] was 10.9%; in [8] it was 50.8%; in experiment [9] it was 77.1%; in experiment [10] it was -5.49%; in [11], 0.42%; in [12], 11.8%. In addition, the inhibition in experiment [13] was 71.2%; in experiment [14], 14.1%; in experiment [15] it was 56.7%; in experiment [16], 48.9%; in experiment [17], 91.5%; in experiment [18] it was 3.4%. Also, the inhibition in experiment [19] was determined as 29.1%; in [20] it was 10.8%.
Turning to `COC(=O)Nc1nc2cc(Oc3ccc(NC(=O)Nc4cccc(Br)c4)cc3)ccc2[nH]1`, the inhibition in experiment [1] worked out at 44.6%; in [2], 7.87%; in experiment [3], 16.5%; in experiment [4] it was 6.66%; in experiment [5], 19%; in [6], 2.06%. Also, the inhibition in [7] was 3.65%; in [8] it was 16.1%; in experiment [9] it was 34.4%; in experiment [10], -0.21%; in experiment [11] it was 9.52%; in [12], 3.1%. In addition, the inhibition in [13] is 2.8%; in experiment [14], 2.76%; in experiment [15] it was 1.32%; in experiment [16] it was 3.81%; in [17] it was 4.63%; in experiment [18] it was 1.15%. Moreover, the figures for the inhibition in experiment [19] and in experiment [20] were 0.55% and 7.57%, respectively.
